What all share (experiment): DAPPL (digital affinity profiling via proximity ligation, sequencing); 10 mM Tris-HCl pH 7.5, 50 mM NaCl, 1 mM DTT, 4% glycerol, room temperature, 30 min; GST-TFs on glutathione beads, 16-mer random dsDNA library, 0.1% formaldehyde crosslink after washing; high values mean tight binding
Experiment [1] concerns the target T1, FEV (Homo sapiens, UniProt Q99581 1-238).
T1 sequence: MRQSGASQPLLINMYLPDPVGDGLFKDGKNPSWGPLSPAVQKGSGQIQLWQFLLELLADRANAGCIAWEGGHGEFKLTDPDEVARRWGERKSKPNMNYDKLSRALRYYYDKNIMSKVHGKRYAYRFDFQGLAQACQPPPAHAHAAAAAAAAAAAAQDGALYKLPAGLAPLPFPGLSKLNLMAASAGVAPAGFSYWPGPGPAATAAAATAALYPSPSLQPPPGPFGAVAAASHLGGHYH
The conditions noted are these: protein: recombinant; tags: N-terminal GST; dsDNA, one strand shown. In a few lines: (§1)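 Binding signal is each hexamer's read frequency for a factor divided by its frequency in the tag-only sample. The factors were GST-fused human transcription factors from yeast, captured on glutathione beads, DNA-barcoded and pooled with that sample. Pools were incubated with 200 nmole of a random double-stranded 16-mer DNA library in Tris/NaCl/DTT/glycerol buffer at room temperature for 30 min, then washed, crosslinked with 0.1% formaldehyde, proximity-ligated with BsaI/T4 ligase (1 h, 37 °C), PCR-amplified and sequenced on an Illumina NextSeq500.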

In experiment [2] the target is ETV5 (Homo sapiens, UniProt P41161 1-510). The conditions noted are these: protein: recombinant; tags: N-terminal GST; dsDNA, one strand shown. In a few lines: as §1
Sequence of ETV5 (P41161 whole entry): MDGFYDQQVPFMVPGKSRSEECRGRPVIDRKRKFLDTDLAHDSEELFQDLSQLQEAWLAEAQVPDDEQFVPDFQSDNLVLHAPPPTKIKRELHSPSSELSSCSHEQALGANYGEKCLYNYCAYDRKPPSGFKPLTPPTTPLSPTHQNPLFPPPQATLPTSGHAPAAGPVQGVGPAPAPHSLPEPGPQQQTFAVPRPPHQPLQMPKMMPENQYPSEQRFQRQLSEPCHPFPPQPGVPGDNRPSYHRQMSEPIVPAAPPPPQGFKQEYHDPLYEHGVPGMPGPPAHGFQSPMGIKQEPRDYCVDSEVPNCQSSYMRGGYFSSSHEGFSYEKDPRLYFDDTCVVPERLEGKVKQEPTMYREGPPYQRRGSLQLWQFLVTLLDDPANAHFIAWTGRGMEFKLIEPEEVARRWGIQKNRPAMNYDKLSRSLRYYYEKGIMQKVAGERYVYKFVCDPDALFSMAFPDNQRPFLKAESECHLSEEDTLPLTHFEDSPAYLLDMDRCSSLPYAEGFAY
The target of experiment [3] is HSF1 (Homo sapiens, UniProt Q00613 1-529). Particulars: protein: recombinant; tags: N-terminal GST; chain copies: 3; dsDNA, one strand shown. In a few lines:
as §1

Experiment [4] addresses T2, SPIC (Homo sapiens, UniProt Q8N5J4 1-248).
T2 sequence: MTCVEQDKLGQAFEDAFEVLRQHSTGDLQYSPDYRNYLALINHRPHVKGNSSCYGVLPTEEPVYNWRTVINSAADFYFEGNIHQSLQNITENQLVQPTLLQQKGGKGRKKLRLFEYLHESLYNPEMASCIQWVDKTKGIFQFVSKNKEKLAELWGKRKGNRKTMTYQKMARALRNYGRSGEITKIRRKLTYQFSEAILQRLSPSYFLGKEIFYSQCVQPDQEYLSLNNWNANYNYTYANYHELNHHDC
The conditions noted are these: protein: recombinant; tags: N-terminal GST; dsDNA, one strand shown. The procedure, abridged:
as §1

Experiment [5] deals with ELF4 (Homo sapiens, UniProt Q99607 1-663). Particulars: protein: recombinant; tags: N-terminal GST; dsDNA, one strand shown. In a few lines:
as §1

Experiment [6] concerns the target T3, ELK4 (Homo sapiens, UniProt P28324-2 1-405).
T3 sequence: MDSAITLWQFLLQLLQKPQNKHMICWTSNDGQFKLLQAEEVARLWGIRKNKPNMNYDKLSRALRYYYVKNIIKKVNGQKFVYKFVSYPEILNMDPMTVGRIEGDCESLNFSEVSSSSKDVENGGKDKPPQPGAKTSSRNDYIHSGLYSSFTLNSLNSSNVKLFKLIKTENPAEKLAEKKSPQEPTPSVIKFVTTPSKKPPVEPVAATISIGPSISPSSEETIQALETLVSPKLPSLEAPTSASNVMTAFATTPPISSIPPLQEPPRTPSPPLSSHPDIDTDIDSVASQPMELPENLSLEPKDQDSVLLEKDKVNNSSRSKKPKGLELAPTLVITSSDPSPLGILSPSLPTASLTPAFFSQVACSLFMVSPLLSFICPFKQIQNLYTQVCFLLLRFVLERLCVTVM
The conditions noted are these: protein: recombinant; tags: N-terminal GST; dsDNA, one strand shown. In a few lines:
as §1

Experiment [7] has as its target T4, ETV2 (Homo sapiens, UniProt O00321 1-342).
T4 sequence: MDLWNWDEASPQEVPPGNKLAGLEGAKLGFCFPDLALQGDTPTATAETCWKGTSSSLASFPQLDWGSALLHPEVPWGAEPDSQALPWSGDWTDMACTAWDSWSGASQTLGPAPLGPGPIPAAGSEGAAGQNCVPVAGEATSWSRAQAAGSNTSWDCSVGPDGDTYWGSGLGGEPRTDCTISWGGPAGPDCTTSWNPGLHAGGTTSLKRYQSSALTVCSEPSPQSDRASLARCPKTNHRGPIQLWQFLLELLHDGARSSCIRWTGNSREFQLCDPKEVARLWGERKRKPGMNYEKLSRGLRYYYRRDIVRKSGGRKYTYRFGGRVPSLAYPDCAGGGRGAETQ
Particulars: protein: recombinant; tags: N-terminal GST; dsDNA, one strand shown. The procedure, abridged: as §1

The target of experiment [8] is T5, ELF3 (Homo sapiens, UniProt P78545 1-371).
T5 sequence: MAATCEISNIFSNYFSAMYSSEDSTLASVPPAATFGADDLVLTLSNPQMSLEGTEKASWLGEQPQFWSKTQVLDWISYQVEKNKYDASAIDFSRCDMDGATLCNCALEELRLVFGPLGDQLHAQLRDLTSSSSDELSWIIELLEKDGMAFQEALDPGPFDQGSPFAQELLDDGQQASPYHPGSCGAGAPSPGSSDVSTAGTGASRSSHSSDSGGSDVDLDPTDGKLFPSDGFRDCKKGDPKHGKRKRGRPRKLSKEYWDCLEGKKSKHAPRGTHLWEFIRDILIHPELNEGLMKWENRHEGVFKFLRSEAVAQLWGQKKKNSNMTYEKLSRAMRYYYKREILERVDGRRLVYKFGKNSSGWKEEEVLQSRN
The conditions noted are these: protein: recombinant; tags: N-terminal GST; dsDNA, one strand shown. The procedure, abridged: as §1

The target of experiment [9] is CRX (Homo sapiens, UniProt O43186 1-299). Particulars: protein: recombinant; tags: N-terminal GST; dsDNA, one strand shown. In a few lines: as §1
Sequence of CRX (O43186 whole entry): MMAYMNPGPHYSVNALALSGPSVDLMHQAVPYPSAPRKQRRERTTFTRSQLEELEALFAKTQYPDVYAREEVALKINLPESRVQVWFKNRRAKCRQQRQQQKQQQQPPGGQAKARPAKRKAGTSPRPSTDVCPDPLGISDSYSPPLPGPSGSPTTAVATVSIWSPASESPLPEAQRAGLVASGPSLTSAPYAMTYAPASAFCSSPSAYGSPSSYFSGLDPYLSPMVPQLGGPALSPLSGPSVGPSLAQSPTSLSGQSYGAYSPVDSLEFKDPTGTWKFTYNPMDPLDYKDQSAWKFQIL
Experiment [10] deals with ETV1 (Homo sapiens, UniProt P50549 1-477). Particulars: protein: recombinant; tags: N-terminal GST; dsDNA, one strand shown. The procedure, abridged: as §1
Sequence of ETV1 (P50549 whole entry): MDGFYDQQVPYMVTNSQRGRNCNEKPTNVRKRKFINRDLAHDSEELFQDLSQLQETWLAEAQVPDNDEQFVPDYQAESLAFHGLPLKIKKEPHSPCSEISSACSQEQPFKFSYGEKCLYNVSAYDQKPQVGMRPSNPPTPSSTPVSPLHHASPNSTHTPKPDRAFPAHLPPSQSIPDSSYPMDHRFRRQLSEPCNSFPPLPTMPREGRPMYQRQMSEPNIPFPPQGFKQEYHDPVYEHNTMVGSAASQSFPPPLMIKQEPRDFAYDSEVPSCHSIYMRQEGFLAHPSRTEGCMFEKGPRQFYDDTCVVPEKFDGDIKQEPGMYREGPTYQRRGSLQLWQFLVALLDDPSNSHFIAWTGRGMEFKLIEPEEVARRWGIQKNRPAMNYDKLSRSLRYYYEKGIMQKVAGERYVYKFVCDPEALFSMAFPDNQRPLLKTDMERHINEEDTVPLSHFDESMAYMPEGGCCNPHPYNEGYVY
The target of experiment [11] is T6, ERF (Homo sapiens, UniProt P50548 1-548).
T6 sequence: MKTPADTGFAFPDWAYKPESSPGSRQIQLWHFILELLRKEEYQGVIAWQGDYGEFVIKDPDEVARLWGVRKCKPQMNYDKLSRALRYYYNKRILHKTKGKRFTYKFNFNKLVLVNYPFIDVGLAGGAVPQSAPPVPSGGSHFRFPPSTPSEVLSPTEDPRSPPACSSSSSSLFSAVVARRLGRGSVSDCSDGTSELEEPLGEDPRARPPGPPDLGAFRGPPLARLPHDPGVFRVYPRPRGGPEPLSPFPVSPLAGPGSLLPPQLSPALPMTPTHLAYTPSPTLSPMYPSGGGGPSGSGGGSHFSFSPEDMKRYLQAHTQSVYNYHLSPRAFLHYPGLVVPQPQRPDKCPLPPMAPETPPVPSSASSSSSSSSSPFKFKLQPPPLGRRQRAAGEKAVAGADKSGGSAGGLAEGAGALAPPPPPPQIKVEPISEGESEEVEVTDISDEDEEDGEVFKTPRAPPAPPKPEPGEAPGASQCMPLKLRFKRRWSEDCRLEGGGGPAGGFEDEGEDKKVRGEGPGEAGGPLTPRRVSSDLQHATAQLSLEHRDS
The conditions noted are these: protein: recombinant; tags: N-terminal GST; dsDNA, one strand shown. In a few lines: as §1

Experiment [12] has as its target T7, ETV3L (Homo sapiens, UniProt Q6ZN32 1-361).
T7 sequence: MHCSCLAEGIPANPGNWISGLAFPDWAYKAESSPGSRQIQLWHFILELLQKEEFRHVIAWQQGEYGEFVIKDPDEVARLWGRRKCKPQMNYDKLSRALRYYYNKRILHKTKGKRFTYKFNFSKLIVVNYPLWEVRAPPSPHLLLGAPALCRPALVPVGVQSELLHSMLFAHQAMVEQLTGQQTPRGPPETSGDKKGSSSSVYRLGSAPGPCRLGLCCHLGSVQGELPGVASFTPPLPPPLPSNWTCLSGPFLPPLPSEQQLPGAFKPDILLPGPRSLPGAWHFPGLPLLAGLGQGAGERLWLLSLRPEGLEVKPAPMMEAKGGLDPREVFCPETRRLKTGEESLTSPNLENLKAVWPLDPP
The conditions noted are these: protein: recombinant; tags: N-terminal GST; dsDNA, one strand shown. In a few lines:
as §1

Experiment [13] has as its target T8, ETS2 (Homo sapiens, UniProt P15036 1-469).
T8 sequence: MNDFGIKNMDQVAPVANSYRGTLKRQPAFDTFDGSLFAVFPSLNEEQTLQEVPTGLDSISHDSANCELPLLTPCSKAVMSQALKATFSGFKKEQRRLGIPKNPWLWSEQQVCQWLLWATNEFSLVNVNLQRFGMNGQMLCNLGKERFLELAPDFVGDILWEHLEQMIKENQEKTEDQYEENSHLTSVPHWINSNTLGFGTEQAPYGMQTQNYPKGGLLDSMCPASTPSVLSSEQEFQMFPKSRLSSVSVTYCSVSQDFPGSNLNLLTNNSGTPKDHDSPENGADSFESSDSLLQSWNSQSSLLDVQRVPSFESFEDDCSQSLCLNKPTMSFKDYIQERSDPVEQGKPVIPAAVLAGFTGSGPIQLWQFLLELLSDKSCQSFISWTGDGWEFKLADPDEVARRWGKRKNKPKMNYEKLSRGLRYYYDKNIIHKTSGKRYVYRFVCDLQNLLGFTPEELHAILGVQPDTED
The conditions noted are these: protein: recombinant; tags: N-terminal GST; dsDNA, one strand shown. In a few lines: as §1

The target in experiment [14] is T9, SPDEF (Homo sapiens, UniProt O95238 1-335).
T9 sequence: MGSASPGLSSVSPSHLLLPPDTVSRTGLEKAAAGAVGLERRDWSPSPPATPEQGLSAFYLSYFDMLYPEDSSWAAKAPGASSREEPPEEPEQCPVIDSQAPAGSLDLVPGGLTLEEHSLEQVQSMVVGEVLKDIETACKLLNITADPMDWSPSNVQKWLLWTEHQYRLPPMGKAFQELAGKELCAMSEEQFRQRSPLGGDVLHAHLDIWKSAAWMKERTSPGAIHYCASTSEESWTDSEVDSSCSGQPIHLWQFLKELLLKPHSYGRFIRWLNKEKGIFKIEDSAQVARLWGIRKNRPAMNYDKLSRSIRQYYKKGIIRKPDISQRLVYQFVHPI
Particulars: protein: recombinant; tags: N-terminal GST; dsDNA, one strand shown. The procedure, abridged: as §1

Experiment [15] has as its target T10, ETV7 (Homo sapiens, UniProt Q9Y603 1-341).
T10 sequence: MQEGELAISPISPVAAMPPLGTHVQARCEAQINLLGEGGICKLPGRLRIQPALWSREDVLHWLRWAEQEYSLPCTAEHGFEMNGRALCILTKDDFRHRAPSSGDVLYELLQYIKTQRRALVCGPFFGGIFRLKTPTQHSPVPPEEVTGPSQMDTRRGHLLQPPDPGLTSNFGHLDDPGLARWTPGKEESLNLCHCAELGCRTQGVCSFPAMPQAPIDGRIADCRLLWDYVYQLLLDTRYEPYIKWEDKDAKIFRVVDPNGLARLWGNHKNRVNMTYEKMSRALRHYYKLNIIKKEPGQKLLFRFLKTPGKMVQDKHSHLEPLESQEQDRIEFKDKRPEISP
Particulars: protein: recombinant; tags: N-terminal GST; dsDNA, one strand shown. In a few lines:
as §1

In experiment [16] the target is T11, ELF5 (Homo sapiens, UniProt Q9UKW6-2 1-255).
T11 sequence: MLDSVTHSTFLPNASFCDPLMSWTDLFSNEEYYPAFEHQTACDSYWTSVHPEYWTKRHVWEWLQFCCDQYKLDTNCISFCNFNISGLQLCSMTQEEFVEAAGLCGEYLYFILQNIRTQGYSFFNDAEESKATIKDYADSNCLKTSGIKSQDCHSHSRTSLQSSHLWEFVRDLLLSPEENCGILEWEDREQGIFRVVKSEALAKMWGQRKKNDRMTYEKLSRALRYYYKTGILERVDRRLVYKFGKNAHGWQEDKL
Particulars: protein: recombinant; tags: N-terminal GST; dsDNA, one strand shown. The procedure, abridged:
as §1

The target in experiment [17] is T12, ETV3 (Homo sapiens, UniProt P41162-2 1-143).
T12 sequence: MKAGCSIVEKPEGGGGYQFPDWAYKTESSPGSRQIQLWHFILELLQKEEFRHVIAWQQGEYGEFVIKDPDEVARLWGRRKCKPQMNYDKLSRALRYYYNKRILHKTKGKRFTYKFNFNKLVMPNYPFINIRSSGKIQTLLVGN
The conditions noted are these: protein: recombinant; tags: N-terminal GST; dsDNA, one strand shown. In a few lines:
as §1

For experiment [18], the target named is ETV6 (Homo sapiens, UniProt P41212 1-452). The conditions noted are these: protein: recombinant; tags: N-terminal GST; dsDNA, one strand shown. The procedure, abridged:
as §1

Our source for the binding signal values is publication PMC7862700, “An all-to-all approach to the identification of sequence-specific readers for epigenetic DNA modifications on cytosine”.

Sequence of HSF1 (Q00613 whole entry): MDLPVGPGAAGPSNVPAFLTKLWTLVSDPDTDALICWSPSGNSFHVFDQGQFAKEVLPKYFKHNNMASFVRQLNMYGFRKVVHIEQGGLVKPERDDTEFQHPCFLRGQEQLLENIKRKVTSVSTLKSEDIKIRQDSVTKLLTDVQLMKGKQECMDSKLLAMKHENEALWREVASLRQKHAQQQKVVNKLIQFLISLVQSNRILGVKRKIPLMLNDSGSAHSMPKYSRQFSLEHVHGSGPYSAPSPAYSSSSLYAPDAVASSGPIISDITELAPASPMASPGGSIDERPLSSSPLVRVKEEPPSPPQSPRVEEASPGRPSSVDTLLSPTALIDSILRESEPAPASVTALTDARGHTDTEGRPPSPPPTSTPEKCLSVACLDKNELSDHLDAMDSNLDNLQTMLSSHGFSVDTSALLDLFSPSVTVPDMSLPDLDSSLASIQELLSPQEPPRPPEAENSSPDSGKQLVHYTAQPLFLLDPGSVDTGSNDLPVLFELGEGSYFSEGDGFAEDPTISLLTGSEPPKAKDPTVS
Sequence of ETV6 (P41212 whole entry): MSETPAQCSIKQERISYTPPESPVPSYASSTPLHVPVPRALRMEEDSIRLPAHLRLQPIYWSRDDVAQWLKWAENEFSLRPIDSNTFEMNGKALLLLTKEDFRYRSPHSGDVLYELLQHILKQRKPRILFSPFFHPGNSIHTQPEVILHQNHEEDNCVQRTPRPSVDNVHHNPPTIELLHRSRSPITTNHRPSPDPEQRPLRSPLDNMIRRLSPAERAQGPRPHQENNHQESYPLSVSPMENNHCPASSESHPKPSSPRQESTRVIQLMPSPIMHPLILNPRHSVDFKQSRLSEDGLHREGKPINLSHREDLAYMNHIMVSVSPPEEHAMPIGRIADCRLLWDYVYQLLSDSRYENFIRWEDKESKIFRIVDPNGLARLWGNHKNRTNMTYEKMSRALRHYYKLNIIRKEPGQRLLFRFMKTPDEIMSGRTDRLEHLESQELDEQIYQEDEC
Sequence of ELF4 (Q99607 whole entry): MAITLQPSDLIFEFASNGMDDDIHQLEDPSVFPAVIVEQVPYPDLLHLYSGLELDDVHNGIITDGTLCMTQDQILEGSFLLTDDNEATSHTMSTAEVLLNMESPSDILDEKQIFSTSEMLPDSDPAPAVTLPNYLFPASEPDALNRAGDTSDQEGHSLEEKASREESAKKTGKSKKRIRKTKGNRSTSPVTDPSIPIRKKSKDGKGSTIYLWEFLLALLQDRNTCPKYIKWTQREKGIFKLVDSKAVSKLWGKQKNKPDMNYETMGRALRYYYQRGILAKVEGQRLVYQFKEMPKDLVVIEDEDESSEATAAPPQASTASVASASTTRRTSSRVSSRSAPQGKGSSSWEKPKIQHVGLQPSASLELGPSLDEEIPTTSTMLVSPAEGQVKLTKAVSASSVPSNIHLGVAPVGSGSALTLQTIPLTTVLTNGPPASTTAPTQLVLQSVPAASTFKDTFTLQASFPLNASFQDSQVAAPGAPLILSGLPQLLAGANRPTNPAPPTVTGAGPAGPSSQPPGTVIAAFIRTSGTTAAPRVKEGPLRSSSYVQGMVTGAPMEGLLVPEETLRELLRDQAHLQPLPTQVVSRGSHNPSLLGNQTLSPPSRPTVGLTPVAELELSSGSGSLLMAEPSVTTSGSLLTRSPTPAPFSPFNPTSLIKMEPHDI

As for AAGTAC, the binding signal was 1.52 fold enrichment (6-mer frequency, TF over GST control) in experiment [1]; 1.59 fold enrichment (6-mer frequency, TF over GST control) in experiment [2]; 1.29 fold enrichment (6-mer frequency, TF over GST control) in [3]; 1.58 fold enrichment (6-mer frequency, TF over GST control) in experiment [4]; 1.5 fold enrichment (6-mer frequency, TF over GST control) in experiment [5]; 1.32 fold enrichment (6-mer frequency, TF over GST control) in [6]. For the same sequence, the binding signal was 1.41 fold enrichment (6-mer frequency, TF over GST control) in [7]; 1.68 fold enrichment (6-mer frequency, TF over GST control) in experiment [8]; 1.34 fold enrichment (6-mer frequency, TF over GST control) in experiment [9]; 1.49 fold enrichment (6-mer frequency, TF over GST control) in experiment [10]; 1.42 fold enrichment (6-mer frequency, TF over GST control) in experiment [11]; 1.39 fold enrichment (6-mer frequency, TF over GST control) in experiment [12]. The binding signal in experiment [13] was 1.59 fold enrichment (6-mer frequency, TF over GST control); in experiment [14] it was 1.92 fold enrichment (6-mer frequency, TF over GST control); in experiment [15], 1.65 fold enrichment (6-mer frequency, TF over GST control); in experiment [16] it was 1.69 fold enrichment (6-mer frequency, TF over GST control); in experiment [17] it was 1.62 fold enrichment (6-mer frequency, TF over GST control); in [18], 1.85 fold enrichment (6-mer frequency, TF over GST control).
